Data from PubChem BioAssay (NCI).
The panel holds about 79,000 compounds, 15% with a hit somewhere; the sample as a whole holds those more often. Cut-off read from the data, not from the text of the source: active = growth inhibition above about 70%; inactive = the rest.

How the values were obtained:
[1] = NCI Yeast Anticancer Drug Screen. Data for the rad50 strain (AID 155);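 note: 0% = growth of vehicle-only cultures of the same strain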; conditions: S. cerevisiae rad50 strain growth inhibition; at 50.0 µM; hits give high values
Summary of the method: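 Yeast carrying a defined DNA repair defect were exposed to test compounds, and growth was compared with vehicle-treated controls to give percent inhibition.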

[2] = NCI Yeast Anticancer Drug Screen. Data for the mec2-1 strain (AID 157); conditions: S. cerevisiae mec2-1 strain, at 50.0 µM, hits give high values
Summary of the method: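 Cells of the genetically defined mec2-1 yeast strain are incubated with test compound. Inhibition of growth is calculated against vehicle-treated controls.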

[3] = NCI Yeast Anticancer Drug Screen. Data for the sgs1 mgt1 strain (AID 161);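 note: 0% = growth of cultures given vehicle only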; conditions: S. cerevisiae sgs1 mgt1 strain, at 50.0 µM, hits give high values
Summary of the method: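 Test agents were incubated with a DNA-repair-mutant yeast strain. Growth was then read and compared against vehicle-treated controls.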

[4] = NCI Yeast Anticancer Drug Screen. Data for the cln2 rad14 strain (AID 165);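 note: 0% = growth equal to vehicle treated cultures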; conditions: S. cerevisiae cln2 rad14 strain, at 50.0 µM, hits give high values
Summary of the method: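 The screen exposed genetically defined yeast (cln2 rad14) to test compounds and scored growth inhibition relative to vehicle-treated controls.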

[5] = NCI Yeast Anticancer Drug Screen. Data for the bub3 strain (AID 167); conditions: S. cerevisiae bub3 mutant strain, at 50.0 µM, hits give high values
Summary of the method: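 Compounds were applied to a genetically altered yeast strain carrying a cell-cycle control defect. Growth inhibition was scored against vehicle-treated controls.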

[6] = NCI Yeast Anticancer Drug Screen. Data for the mlh1 rad18 strain (AID 175); conditions: S. cerevisiae mlh1 rad18 strain growth inhibition; at 50.0 µM; hits give high values
Summary of the method: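 Compound-treated yeast growth, normalised to vehicle controls. Strain bears defined DNA repair mutations.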

Measured: growth inhibition

CN(C)CCOc1ccccn1
inactive: [1] 9.45% | [2] -27.4% | [3] -5.35% | [4] 7.75% | [5] -21.7% | [6] 0.3%

CCOC(=O)c1sc(C(=O)OCC)c2c1-c1cccc3cccc-2c13
inactive: [1] -35.6% | [2] 13.1% | [3] 4.35% | [4] -48% | [5] 15.1% | [6] -9.95%

CCC(c1ccc2oc(C)cc2c1)C(CC)c1ccc2oc(C)cc2c1 (stereo not given)
inactive: [1] -15.4% | [2] -4.9% | [3] -3.45% | [4] 13.2% | [5] 45% | [6] -23.2%

O=C(O)c1cccc(C2=CCCC2)c1
inactive: [1] 15.2% | [2] 6.1% | [3] 14.1% | [4] 10.3% | [5] -26.5% | [6] 15.7%

COc1ccc2ccccc2c1C1OC(=O)c2ccccc21 (stereo not given)
inactive: [1] 37.8% | [2] 24.6% | [3] 51.7% | [4] 33.4% | [5] 25.2% | [6] 52.5%

O=C(Cn1nnc(N2CCCCC2)n1)N/N=C/c1ccccc1O
inactive: [1] -29.7% | [2] -42% | [3] -9% | [4] -10.8% | [5] -9.05% | [6] -29.3%

Oc1ccccc1-c1cc(-c2ccccc2)nc(NCCCCNc2nc(-c3ccccc3)cc(-c3ccccc3O)n2)n1
inactive: [1] -5.05% | [2] -3.95% | [3] -14.7% | [4] -21.8% | [5] -1.75% | [6] -2.65%

CCOC(=O)/C(C#N)=C(\C)c1ccc(O)c(OC)c1
inactive: [1] 11.4% | [2] 8.95% | [3] -3.45% | [4] 24.1% | [5] -8.1% | [6] 14.8%

N=C(N)Cn1cnc2ccccc21
inactive: [1] -13.7% | [2] -10.3% | [3] -9.65% | [4] 14.9% | [5] 3.8% | [6] -18.4%

NC(=S)NNC(=O)c1cccs1
inactive: [1] -9.9% | [2] -10.2% | [3] 22.6% | [4] 3.35% | [5] 7.05% | [6] 9.75%

O=c1oc2ccccc2c(O)c1C=NC(=S)c1ccncc1
inactive: [1] -30.6% | [2] -38.4% | [3] -27.9% | [4] 24.9% | [5] -11.3% | [6] -25.5%

OC1(c2ccc(-c3ccccc3)cc2)c2ccccc2-c2ccccc2C1(O)c1ccc(-c2ccccc2)cc1 (stereo not given)
inactive: [1] 6.45% | [2] -5.95% | [3] -2.2% | [4] 2% | [5] 6.3% | [6] 7.05%

CCC(O)(C#CCl)CC
inactive: [1] 11.6% | [2] -10.9% | [3] 10% | [4] 10.2% | [5] -29.1% | [6] 11.1%

O=C(NO)/C(CC(=O)c1ccccc1O)=N\O
inactive: [1] -5.4% | [2] -21.6% | [3] -11.2% | [4] -2.05% | [5] -4.15% | [6] -7.75%

O=C(O)c1cccc(F)c1C(=O)c1ccc2ccccc2c1
inactive: [1] -13.7% | [2] 4.15% | [3] -12.8% | [4] -15.2% | [5] -22.1% | [6] -9.7%

CC(=O)OC1CN(c2ccc(Br)cc2)CC(OC(C)=O)CN(c2ccc(Br)cc2)C1 (stereo not given)
inactive: [1] 6.25% | [2] 9.7% | [3] -13.8% | [4] -32.9% | [5] -5.55% | [6] -13.3%

CC[n+]1ccc(C#N)cc1
inactive: [1] 19.9% | [2] -3.25% | [3] 7.85% | [4] 7.9% | [5] 2.6% | [6] 16.9%

CN1C(=O)Cc2ccccc21
inactive: [1] 9.9% | [2] -7.25% | [3] -13.3% | [4] 11.5% | [5] 20.8% | [6] -1.05%

CC(=O)Nc1ccc(S(=O)(=O)N/N=c2/sc3ccccc3n2C)cc1
inactive: [1] -11.3% | [2] -12.4% | [3] 16% | [4] 20.5% | [5] 13.8% | [6] -4%

CN(C)c1nc(=O)c2ccccc2o1
inactive: [1] -41% | [2] -14.1% | [3] -28.4% | [4] -36.5% | [5] -7.75% | [6] -5.05%
